LmPK inhibitor = blocks Leishmania mexicana pyruvate kinase activity; purified LmPK, Kinase-Glo ATP luminescence, 1 h; 290,000 tested, 0.37% active; Q27686; Potency, µM (highest dose often 57.5 µM), inactives show top-dose activity change, negative = inhibition, usual class: inhibitors; AID 1721
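qHTS format; LmPK 0.1 nM; substrates PEP 0.5 mM and ADP 0.1 mM. One-hour room-temperature incubation, then coupled luciferase luminescence; 0.5 nM enzyme wells mark activation.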
Tb PYK inh = T. brucei pyruvate kinase inhibition; TbPYK enzyme, Kinase-Glo Plus ATP luminescence, 45 min; 410,000 tested, 0.12% active; Q57TT1; Potency, µM (doses to about 76.8 µM), inactives show at the highest dose activity, negative = inhibition, actives largely listed as inhibitors; note: nearly all actives have a fitted effect of over 50% in size
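Luminescence from Kinase-Glo Plus, added after a 45-minute room-temperature reaction, served as the end-point read-out. The enzyme and substrate were preincubated with compound before ADP (130 uM final) initiated turnover. Concentration-effect curves came from normalized qHTS data.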
RE007 growth inh = less growth of the S. pombe RE007 Vpr strain; S. pombe RE007 Vpr strain, BacTiter-Glo ATP luminescence, 24 h; Potency, µM (highest dose often 92.2 µM), for the others: top-dose activity change, negative = less growth, actives largely listed as inhibitors; 360,000 tested, 0.21% active; active = well fitted falling curve with a large enough effect; inconclusive = small, poorly fitted or top-dose-only effect; inactive = no such curve, though single readings can be large or run the other way; note: nearly all actives have a fitted effect of over 50% in size
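Fission yeast strain RE007, carrying one chromosomally integrated HIV-1 vpr copy, was seeded at OD 0.01 in PMG+AL medium with 23 nL pinned compound. After 24 h at 30 °C and 99% humidity, viability was read by BacTiter-Glo luminescence.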
AmpC detergent = AmpC beta-lactamase inhibition with detergent present; P00811; AmpC hydrolysis of nitrocefin, absorbance 480 nm, 0.01% Triton; Potency, µM (series often up to 114 µM), for the others: top-dose activity change, negative = inhibition, actives largely listed as inhibitors; 370,000 tested, 0.041% active;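 note: 0% = no-compound wells and -100% = no-enzyme wells; nearly all actives have a fitted effect of over 25% in size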
Target sequence (P00811 whole entry, looked up): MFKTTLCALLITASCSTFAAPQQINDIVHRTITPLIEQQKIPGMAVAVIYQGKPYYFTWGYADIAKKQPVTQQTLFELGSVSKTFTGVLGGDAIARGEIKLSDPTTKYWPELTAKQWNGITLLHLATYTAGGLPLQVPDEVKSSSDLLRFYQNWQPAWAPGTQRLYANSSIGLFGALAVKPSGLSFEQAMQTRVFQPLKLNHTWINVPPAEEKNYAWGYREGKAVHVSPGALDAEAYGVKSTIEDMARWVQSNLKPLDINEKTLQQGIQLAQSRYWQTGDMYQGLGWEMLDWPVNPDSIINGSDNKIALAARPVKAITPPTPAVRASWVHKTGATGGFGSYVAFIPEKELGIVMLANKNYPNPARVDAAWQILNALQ
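20 mM phosphate pH 7.0 + 0.01% (detergent screen) or 0.0001% Triton X-100; 5.3 nM AmpC reagent; cpd preinc 15 min RT; nitrocefin (800 uM stock) to start; A480 q20 s × 4 min; Activity was normalised to no-enzyme and no-compound control wells.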
Giardia FBPA inh-1 = Giardia lamblia aldolase inhibition; A8B2U2; purified Giardia FBPA; Potency, µM (highest dose often 59.6 µM), inactives show at the top dose activity, negative = inhibition, hits mostly inhibitors; 290,000 tested, 0.71% active; note: nearly all actives have a fitted effect of over 55% in size
Target sequence (A8B2U2 whole entry, looked up): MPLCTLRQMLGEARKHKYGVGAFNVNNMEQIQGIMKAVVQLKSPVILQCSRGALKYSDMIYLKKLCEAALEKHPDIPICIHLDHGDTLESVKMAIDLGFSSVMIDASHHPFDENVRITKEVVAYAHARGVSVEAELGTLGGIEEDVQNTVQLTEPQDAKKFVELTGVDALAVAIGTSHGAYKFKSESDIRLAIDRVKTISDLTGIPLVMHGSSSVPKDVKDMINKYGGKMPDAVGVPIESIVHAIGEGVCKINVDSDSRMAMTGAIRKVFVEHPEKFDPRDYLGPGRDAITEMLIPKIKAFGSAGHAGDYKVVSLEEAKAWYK
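Giardia FBPA (40 nM reagent) was preincubated 10 min at RT with compound (up to 57.5 uM final), then substrate plus GAPDH/TPI/NAD/arsenate coupling system with diaphorase/resazurin was added; resorufin fluorescence (525/598 nm) was read after 20 min.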
AmpC no deterg = AmpC beta-lactamase inhibition without detergent | P00811 | AmpC nitrocefin hydrolysis, absorbance 480 nm, 0.0001% Triton | Potency, µM (highest dose often 57.1 µM), for inactives: at the top dose activity change, negative = inhibition, usual class: inhibitors | 330,000 tested, 0.52% active;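 note: plate controls were no compound for no effect and no enzyme for full effect; nearly all actives have a fitted effect of over 20% in size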
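20 mM phosphate pH 7.0 + 0.01% (detergent screen) or 0.0001% Triton X-100; 5.3 nM AmpC reagent; cpd preinc 15 min RT; nitrocefin (800 uM stock) to start; A480 q20 s × 4 min; Activity was normalised to no-enzyme and no-compound control wells.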
Giardia growth = inhibitors of Giardia lamblia growth; 1,500 tested, 5% active; Potency, µM (highest dose often 57.5 µM), without a hit: top-dose activity change, negative = inhibition, most hits filed as inhibitors; Giardia lamblia trophozoite growth inhibition; shares compounds with Giardia FBPA inh-1;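 note: trophozoites exposed to compound for 48 h at 37 °C; nearly all actives have a fitted effect of over 70% in size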
Mammal cell tox = counter-screen for Giardia aldolase inhibitors: mammalian cell toxicity. 1,500 tested, 4% active. AID 2786. mammalian cell viability counter-screen, qHTS. Potency, µM (top dose mostly 57.5 µM), without a hit: top-dose viability change, negative = toxicity, actives largely listed as inhibitors. shares compounds with Giardia FBPA inh-1;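 note: Chinese hamster ovary cells used as mammalian cytotoxicity surrogate; viability measured as cellular ATP by luminescence; compound exposure lasted 48 h before reading; nearly all actives have a fitted effect of over 60% in size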
Giardia FBPA inh-2 = confirmation of Giardia fructose-bisphosphate aldolase inhibitors; shares compounds with Giardia FBPA inh-1; purified Giardia aldolase enzyme activity, qHTS; Potency, µM (titrated, usually from 57.5 µM), for the others: at the top dose activity change, negative = inhibition, actives largely listed as inhibitors; 1,500 tested, 5% active; AID 2787; note: nearly all actives have a fitted effect of over 45% in size
Rabbit aldolase = rabbit FBP aldolase inhibition by Giardia aldolase hits; 1,500 tested, 4% active; Potency, µM (series often up to 57.5 µM), without a hit: at the highest dose activity, negative = inhibition, most hits filed as inhibitors; Rabbit muscle FBPA enzyme inhibition, selectivity counter-screen; shares compounds with Giardia FBPA inh-1; AID 2794; note: nearly all actives have a fitted effect of over 60% in size
GAPDH counter = GAPDH inhibition flagged for Giardia aldolase hits; GAPDH coupling enzyme counterscreen, biochemical, qHTS; Potency, µM (series often up to 57.5 µM), for the others: at the highest dose activity change, negative = inhibition, hits mostly inhibitors; AID 2795; 1,500 tested, 6% active; shares compounds with Giardia FBPA inh-1; note: nearly all actives have a fitted effect of over 55% in size
* = called active by the depositor; ? = inconclusive; . = not tested or not shown; [ ] = dose if it differs, or a comment. Shown are actives, neighbours in structure and some others; about 1.4% of the full set was active somewhere. Unless noted, calls come from the whole dose curve; as a rule, active = well fitted curve in the direction sought with a large enough effect; inconclusive = small, poorly fitted or top-dose-only effect, or another doubt; inactive = no such curve, though single readings can be large; an effect the other way counts as inactive or inconclusive. Unless noted, % is set by controls: 0 for no effect and ±100 for the full control effect; potency is the fitted concentration of half-maximal effect.

SMILES	LmPK inhibitor	Tb PYK inh	RE007 growth inh	AmpC detergent	Giardia FBPA inh-1	AmpC no deterg	Giardia growth	Mammal cell tox	Giardia FBPA inh-2	Rabbit aldolase	GAPDH counter
CCOc1ccc(-n2c(O)c(N=Nc3c(C)n(C)n(-c4ccccc4)c3=O)c(=O)[nH]c2=O)cc1	1%	0%	0%	-4%	16µM*	-21%	?	7%	2%	-14%	-13%
C=CCOc1c(Cl)cc(CNc2ccc(C)c(Cl)c2)cc1OC	3%	.	.	-4%	-4%	-25%	.	.	.	.	.
CC1=C(C(=O)Nc2ccccc2)C(c2ccco2)C(C#N)=C(SCC(=O)Nc2cccc(C)c2C)N1 (stereo not drawn)	6%	-9%	5%	3%	-5%	-23%	.	.	.	.	.
CN(C)c1ccc(N=Cc2ccco2)cc1	?	-16%	?	-5%	2.8µM*	31%	.	.	.	.	.
CC(=O)N1c2ccc(S(=O)(=O)NCC3CCC(C(=O)Nc4cccc(C)c4C)CC3)cc2CC1C (stereo not drawn)	.	-1%	.	22%	.	.	.	.	.	.	.
C(=C1NCCN1)c1cccc2ccccc12	.	5%	.	.	.	.	.	.	.	.	.
NC(=S)N=Nc1ccc(NN=C(N)N)cc1	-6%	?	-20%	?	10µM*	-24%	22%	-3%	?	?	?
CCOc1ccccc1NC(=O)Nc1cc(C(=O)NCc2ccc(C)cc2)ccc1N1CCCC1	.	2%	.	14%	.	.	.	.	.	.	.
COc1ccc(Br)cc1C1CC(=O)N2CN(C)CSC2=C1C#N (stereo not drawn)	-9%	?	-12%	?	?	-28%	.	.	.	.	.
Cc1ccc(C2/C(=C(/O)c3ccccc3)C(=O)C(=O)N2CCN2CCOCC2)o1 (stereo not drawn)	-2%	-12%	-8%	4%	-15%	-10%	.	.	.	.	.
COC(=O)c1ccc(NC(=S)NC(=O)c2cccnc2)cc1	-2%	-5%	-1%	-6%	7.1µM*	-12%	-13%[38.3 µM]	-22%	1%	10%	5%
Cc1ccccc1NNC(=O)C(=O)NNc1ccccc1C	2%	6%	33%	8%	16µM*	-18%	?	-6%	-11%	5%	8%
Oc1ccc(C2C[C@H]3CC[C@@H]2C3)cc1O (stereo partly drawn)	?	?	2%	0%	28µM*	-54%	-18%	-5%	14µM*	32µM*	32µM*
Cc1cccc(/C=N/NC(=O)Cn2nnnc2N)n1	-4%	1%	11%	-7%	18µM*	-17%	11%	-3%	3%	8%	10%
CCN(CC)c1ccc(N)cc1S(=O)(=O)Nc1ccccc1OC	-14%	?	0%	2%	16µM*	-24%	13%[10.4 µM]	0%	1%	4%	16%
Cc1nc(SCC(=O)c2ccccc2)n[nH]1	9%	6%	-7%	-13%	13µM*	-18%	11%	-11%	5%	10%	3%
O=C(Nc1nc(-c2ccccn2)cs1)c1ccccc1-n1cnnn1	-5%	?	-8%	3%	7.9µM*	-29%	20µM*	?	-4%	-16%	?
CC(C)(C)NNC(=S)Nc1ccc(S(=O)(=O)N2CCOCC2)cc1	1%	1%	-1%	-5%	22µM*	-35%	-3%[10.4 µM]	-5%	0%	7%	8%
Cc1ccccc1NC(=O)CN1CCCC1	.	-5%	13%	.	.	.	.	.	.	.	.
CC(=O)Nc1nonc1-c1nnc(SCC(=O)N(C)c2ccccc2)n1C	.	1%	.	18%	.	.	.	.	.	.	.
O=C1CSC(=S)N1	-2%	-5%	-4%[18.4 µM]	?	7.9µM*	-7%	-7%[38.3 µM]	-7%	1%	12%	11%
O=C(/C=C/c1ccc([N+](=O)[O-])cc1)c1ccco1	-3%	-3%	?	-10%	-7%	-13%	.	.	.	.	.
CCC1Oc2ccccc2N(CC(=O)NCCN2CCc3ccccc3C2)C1=O (stereo not drawn)	3%	-7%	1%	2%	16µM*	49%	-22%	18%	6%	9%	1%
O=C(Nc1nc(-c2ccccn2)cs1)c1ccc([N+](=O)[O-])o1	-8%	?	-7%	6%	.	-45%	.	.	8%	-4%	0%
COc1ccc(OC)c2sc(N3CCN(C(=O)c4ccc5c(c4)CCCC5)CC3)nc12	.	-3%	.	2%	.	.	.	.	.	.	.
SMILES	LmPK inhibitor	Tb PYK inh	RE007 growth inh	AmpC detergent	Giardia FBPA inh-1	AmpC no deterg	Giardia growth	Mammal cell tox	Giardia FBPA inh-2	Rabbit aldolase	GAPDH counter
O=C(Nc1nccs1)c1cn2ccccc2n1	25µM*	-4%	2%	4%	14µM*	-19%	?	20µM*	-7%	-3%	1%
CCN1CCN(CCOCCOc2ccccc2-c2ccccc2)CC1	-1%	.	.	-1%	18µM*	47%	11%[10.4 µM]	-9%	7%	-2%	2%
Cc1nnc(C(C)C)n1C1CC2CCC(C1)N2CC[C@H](NC(=O)C1CCC(F)(F)CC1)c1ccccc1 (stereo partly drawn)	.	11%	.	.	.	.	.	.	.	.	.
Cc1ccnc(N2C(=O)c3cccc4c([N+](=O)[O-])ccc(c34)C2=O)c1	1%	0%	?	3%	-22%	-15%	.	.	.	.	.
CC(NC(=O)c1ccc([N+](=O)[O-])o1)C12CC3CC(CC(C3)C1)C2 (stereo not drawn)	0%	5%	16%	-7%	9%	9%	.	.	.	.	.
COc1cc(CN2CCN(S(=O)(=O)c3ccccc3)CC2)cc(OC)c1OC	-6%	7%	9%	?	25µM*	13%	24%	-9%	-3%	0%	9%
CCOC(=O)c1sc2nc(CSc3ccccc3)nc(N3CCCN(C)CC3)c2c1C	-4%	-18%	-3%	-6%	20µM*	204%	-18%	-17%	4%	-1%	6%

Screens deposited in PubChem BioAssay by National Center for Advancing Translational Sciences (NCATS).
